Consider 6 compounds from PubChem BioAssay.

One may read the AC50 as the concentration giving half of the maximal activity seen. Usually IC50 stands for the midpoint of a concentration-inhibition curve. What is called viability is a read-out of living cells in per cent, often relative to untreated cells.

Inconclusive results are not listed. Calls of active or inactive are those of the source.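 How the source made its calls, unless noted: active means normalized viability below 100% at a tested concentration; inactive means the rest.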 Where a SMILES comes first, the peptide text is derived from it. The star is where a group is joined. Cbz = O=C(OCc1ccccc1)*

Experiment [1] in a line: growth inhibition of DIPG glioma cells, dose response, cell-based, SU-DIPG-XVII, MIPE5.0, CellTiter-Glo, qHTS (AID 1347060; cut-off not given, nearly all actives have AC50 up to about 26 µM;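 on AC50: cells exposed to compound for 48 hours before viability readout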). As to conditions: SU-DIPG-XVII viability, CellTiter-Glo ATP luminescence.
A short description of experiment [2]: growth inhibition of DIPG glioma cells, dose response, cell-based, JHH-DIPG-1, MIPE4.0, CellTiter-Glo, qHTS (AID 1347062; cut-off not given, nearly all actives have AC50 up to about 27 µM;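 on AC50: cells exposed to compound for two days before readout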). As to conditions: JHH-DIPG-1 viability, CellTiter-Glo ATP luminescence.
A short description of experiment [3]: growth inhibition of DIPG glioma cells, dose response, cell-based, SU-DIPG-IV, MIPE4.0, CellTiter-Glo, qHTS (AID 1347063; cut-off not given, nearly all actives have AC50 up to about 30 µM;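 further: compound exposure lasted 48 hours before the viability readout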). To be noted: SU-DIPG-IV viability, CellTiter-Glo ATP luminescence.
Experiment [4] can be described thus: growth inhibition of DIPG glioma cells, dose response, cell-based, SU-DIPG-XIII, MIPE5.0, CellTiter-Glo, qHTS (AID 1347064; cut-off not given, nearly all actives have AC50 up to about 23 µM;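 on AC50: cells exposed to compound for 48 hours before the viability read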). As to conditions: SU-DIPG-XIII viability, CellTiter-Glo ATP luminescence. (In general: ATP-based viability assays read luminescence as a measure of living cells.)
Experiment [5] in a line: viability loss in pontine glioma line – cell-based, SU-DIPG-XXV, MIPE5.0, CellTiter-Glo, qHTS, dose response (AID 1347065; cut-off not given, nearly all actives have AC50 up to about 26 µM;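 further: cells exposed to compound for 48 hours before ATP readout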). As to conditions: CellTiter-Glo ATP luminescence.
Experiment [6] can be described thus: SU-DIPG-VI glioma cell viability, MIPE4.0 library, CellTiter-Glo luminescence, qHTS (AID 1347066; cut-off not given, nearly all actives have AC50 up to about 30 µM;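 further: cells exposed to compound for 48 hours before readout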). To be noted: CellTiter-Glo ATP luminescence.
Experiment [7] is described as follows: JHH-DIPG-1 glioma cell viability, MIPE5.0 library, CellTiter-Glo luminescence, qHTS (AID 1347067; cut-off not given, nearly all actives have AC50 up to about 26 µM;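 further: cells exposed to compound for 48 hours before readout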). To be noted: JHH-DIPG-1 glioma viability, CellTiter-Glo ATP luminescence.
Experiment [8] can be described thus: SU-DIPG-XXV glioma cell viability, MIPE5.0 library, qHTS (AID 1347068; cut-off not given, nearly all actives have IC50 up to about 30 µM;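 further: cells exposed to compound for 48 hours before viability readout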). (Quantitative high-throughput screening tests each substance at several concentrations.)
Experiment [9] in a line: growth inhibition of DIPG glioma cells, dose response, cell-based, SU-DIPG-XIII, MIPE4.0, CellTiter-Glo, qHTS (AID 1347061; cut-off not given, nearly all actives have AC50 up to about 37 µM;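 further: cells exposed to compound for 48 hours before readout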). As to conditions: SU-DIPG-XIII viability, CellTiter-Glo ATP luminescence.
Experiment [10] can be described thus: ovarian cancer cell viability with rucaparib, profiling panel, oncology-focused library, rucaparib conditional (AID 1508598). To be noted: patient-derived ovarian cancer cells, CellTiter-Glo viability, 144 h, stronger effect = lower value.
The nature of experiment [11]: sensitizers of A549 cells to miR-34 induction, primary screen, imaging, A549 dox-inducible miR-34, nuclei and caspase counts (AID 1347080;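 active means compounds whose cell count with miR-34 switched on is under 0.7 times the count with it off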). As to conditions: A549 miR-34 inducible, Hoechst nuclei count, 48 h.
The nature of experiment [12]: modifiers of HSF1 nuclear foci, imaging, Selleck Cancer Library (AID 1347162; in the data active means plate-normalised HSF1 focus index below about 0.46). As to conditions: human cells, at 10 µM; SSMD: measured here: HSF1 foci SSMD mean; cell count: measured here: cell number; plate-normalised HSF1 focus index: stronger effect = lower value.

Consider `NC1=N[C@H]2[C@H](CS[C@H]2CCCCC(=O)O)N1`, for which the result in [1], in [2], in experiment [3], in experiment [4], in experiment [5] and in experiment [6] was inactive. For the same compound, the result in experiment [7] was inactive.
On to `Cc1nc(NC(=O)N2CCC[C@H]2C(N)=O)sc1-c1csc(C(C)(C)C)n1`, for which the half-maximal activity concentration (AC50) is 11.8 µM (active) in experiment [1]; 4.69 µM (active) in experiment [2]; 2.96 µM (active) in [3]; 7.42 µM (active) in experiment [4]; 4.68 µM (active) in [5]; 9.35 µM (active) in experiment [6].
In the case of `CCn1nnc2c(N3CCOCC3)nc(-c3ccc(NC(=O)Nc4ccc(C(=O)N5CCN(C)CC5)cc4)cc3)nc21`, the half-maximal activity concentration (AC50) in experiment [1] is 0.372 µM (active); in experiment [2] it was 0.469 µM (active); in experiment [3] it was 0.0148 µM (active); in experiment [4] it was 0.742 µM (active); in [5], 0.372 µM (active); in experiment [6], 0.166 µM (active). Further, the half-maximal activity concentration (AC50) in experiment [7] was 0.934 µM (active). Further, in experiment [8], the IC50 was 0.742 µM (active).
In the case of `COC(=O)Nc1ccc(-c2nc(N3CCOCC3)c3cnn(C4CCN(Cc5cccnc5)CC4)c3n2)cc1`, the AC50 in experiment [1] is 5.25 µM (active); in experiment [2], 6.62 µM (active); in experiment [3], 0.235 µM (active); in [4] it was 6.61 µM (active); in experiment [5], 1.48 µM (active); in experiment [6] it was 14.8 µM (active). The concentration at half-maximal activity (AC50) in experiment [7] is 6.61 µM (active). In experiment [8], the IC50 is 13.2 µM (active).
As for `Cc1c(NC(=O)OC[C@@H]2COCCN2)cn2ncnc(Nc3ccc4c(cnn4Cc4cccc(F)c4)c3)c12`, the AC50 in experiment [1] was 23.5 µM (active). The result in [9] was inactive. Besides, the viability in [10] (at 0.000305 µM, OCI-C5x cells, with rucaparib 10 µM, 100% = cells with rucaparib alone) is 137% (inactive); in experiment [10] (at 0.000305 µM, OCI-C5x cells, without rucaparib), 137% (inactive); in experiment [10] (at 0.000305 µM, OCI-P5x cells, with rucaparib 20 µM, 100% = cells with rucaparib alone), 115% (inactive); in experiment [10] (at 0.000305 µM, OCI-P5x cells, without rucaparib), 112% (inactive); in [10] (at 0.00122 µM, OCI-C5x cells, with rucaparib 10 µM, 100% = cells with rucaparib alone), 131% (inactive); in experiment [10] (at 0.00122 µM, OCI-C5x cells, without rucaparib), 144% (inactive). In addition, the viability is 114% (inactive) in experiment [10] (at 0.00122 µM, OCI-P5x cells, with rucaparib 20 µM, 100% = cells with rucaparib alone); 111% (inactive) in experiment [10] (at 0.00122 µM, OCI-P5x cells, without rucaparib); 117% (inactive) in experiment [10] (at 0.00488 µM, OCI-C5x cells, with rucaparib 10 µM, 100% = cells with rucaparib alone); 132% (inactive) in [10] (at 0.00488 µM, OCI-C5x cells, without rucaparib); 109% (inactive) in experiment [10] (at 0.00488 µM, OCI-P5x cells, with rucaparib 20 µM, 100% = cells with rucaparib alone); 96.9% (active) in experiment [10] (at 0.00488 µM, OCI-P5x cells, without rucaparib). Further, the viability in [10] (at 0.0195 µM, OCI-C5x cells, with rucaparib 10 µM, 100% = cells with rucaparib alone) is 119% (inactive); in experiment [10] (at 0.0195 µM, OCI-C5x cells, without rucaparib) it was 133% (inactive); in [10] (at 0.0195 µM, OCI-P5x cells, with rucaparib 20 µM, 100% = cells with rucaparib alone) it was 109% (inactive); in [10] (at 0.0195 µM, OCI-P5x cells, without rucaparib) it was 98.1% (active); in experiment [10] (at 0.0781 µM, OCI-C5x cells, with rucaparib 10 µM, 100% = cells with rucaparib alone), 116% (inactive); in experiment [10] (at 0.0781 µM, OCI-C5x cells, without rucaparib), 139% (inactive). The viability was 111% (inactive) in experiment [10] (at 0.0781 µM, OCI-P5x cells, with rucaparib 20 µM, 100% = cells with rucaparib alone); 98% (active) in experiment [10] (at 0.0781 µM, OCI-P5x cells, without rucaparib); 121% (inactive) in experiment [10] (at 0.313 µM, OCI-C5x cells, with rucaparib 10 µM, 100% = cells with rucaparib alone); 133% (inactive) in [10] (at 0.313 µM, OCI-C5x cells, without rucaparib); 103% (inactive) in [10] (at 0.313 µM, OCI-P5x cells, with rucaparib 20 µM, 100% = cells with rucaparib alone); 96.4% (active) in [10] (at 0.313 µM, OCI-P5x cells, without rucaparib). Also, the viability in [10] (at 1.25 µM, OCI-C5x cells, with rucaparib 10 µM, 100% = cells with rucaparib alone) was 121% (inactive); in [10] (at 1.25 µM, OCI-C5x cells, without rucaparib) it was 140% (inactive); in [10] (at 1.25 µM, OCI-P5x cells, with rucaparib 20 µM, 100% = cells with rucaparib alone), 96.9% (active); in [10] (at 1.25 µM, OCI-P5x cells, without rucaparib), 92.8% (active); in experiment [10] (at 5 µM, OCI-C5x cells, with rucaparib 10 µM, 100% = cells with rucaparib alone), 89.2% (active); in experiment [10] (at 5 µM, OCI-C5x cells, without rucaparib) it was 144% (inactive). In addition, the viability in [10] (at 5 µM, OCI-P5x cells, with rucaparib 20 µM, 100% = cells with rucaparib alone) is 92.1% (active); in experiment [10] (at 5 µM, OCI-P5x cells, without rucaparib) it was 96.9% (active).
Turning to `CC(C)C[C@@H](C=O)NC(=O)[C@H](CC(C)C)NC(=O)[C@H](CC(C)C)NC(=O)OCc1ccccc1` (Cbz-Leu-Leu-Leu-aldehyde), the concentration at half-maximal activity (AC50) in experiment [1] is 0.468 µM (active); in experiment [2], 0.166 µM (active); in experiment [3], 0.148 µM (active); in experiment [4] it was 0.059 µM (active); in experiment [5], 0.148 µM (active); in experiment [6] it was 0.296 µM (active). Moreover, the AC50 in experiment [7] was 0.468 µM (active). For the same compound, the IC50 in experiment [8] was 0.263 µM (active). Also, the fold change in experiment [11] (stronger effect = lower value, cell number ratio, induced over uninduced) is 1.07 (inactive); in [11] (measured here: relative caspase fold change +Dox/-Dox) it was 1.23. In addition, the cell count came out at 638 in experiment [11] (measured here: total cells with miR-34 induction, stronger effect = lower value); 595 in experiment [11] (measured here: total cells without miR-34 induction); 6800 in [12]. In experiment [12], this compound returned an SSMD of 7.09. In experiment [12], the plate-normalised HSF1 focus index is 1.43 (inactive).
